PLK1 PBD inh = qHTS for Inhibitors of PLK1-PDB (polo-like kinase 1 - polo-box domain): Primary Screen. Plk1 PBD binding of FITC phosphopeptide, fluorescence polarization. Potency, µM, most hits filed as inhibitors. 2.8% of 360,000 active; note: series mostly up to about 57 µM; nearly all actives have a fitted effect of over 65% in size
BAZ2B block = qHTS Assay for Inhibitors of BAZ2B; Potency, µM (top dose mostly 114 µM), hits mostly inhibitors; Bromodomain adjacent to zinc finger domain protein 2B (Homo sapiens), Q9UIF8; 4.4% of 360,000 active; AlphaScreen BAZ2B-H3K14Ac peptide displacement; note: nearly all actives have a fitted effect of over 60% in size
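Compounds, titrated to a top concentration of 110 uM, were incubated 30 min at room temperature with preformed BAZ2B/acetyl-K14 H3 peptide complex (50 nM each). Proximity signal was measured by AlphaScreen after 20 min with beads.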
JMJD2A Tudor inh = qHTS Assay for Inhibitors of JMJD2A-Tudor Domain; Lysine-specific demethylase 4A (Homo sapiens), O75164; AID 504339, 2011; AlphaScreen JMJD2A-Tudor / H3K4me3 peptide binding; Potency, µM (highest dose often 114 µM), usual class: inhibitors; 4.4% of 390,000 active; note: nearly all actives have a fitted effect of over 50% in size
PI5P4Ka inh = qHTS for Inhibitors of phosphatidylinositol 5-phosphate 4-kinase (PI5P4K). Phosphatidylinositol 5-phosphate 4-kinase type-2 alpha (Homo sapiens), P48426. PI5P4Kalpha enzyme, ADP-Glo luminescence, 60 min; hits give low values. max response, %. 1.2% of 330,000 active; active = max response of -50% or lower; inconclusive = between -30% and -50%; inactive = -30% or higher; note: value at the top dose of about 77 µM
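Single end-point luminescence (ADP-Glo) quantified ADP from PI5P4Kalpha turnover; ATP 5 microM final, 1 h at RT, 0.1% CHAPS and 0.28 mM EGTA in HEPES pH 7.4.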
G9a block = qHTS Assay for Inhibitors of Histone Lysine Methyltransferase G9a | Histone-lysine N-methyltransferase EHMT2 (Homo sapiens), Q96KQ7 | G9a H3K9 monomethylation, AlphaScreen, 2 h | Potency, µM (titrated, usually from 102 µM), hits mostly inhibitors | 8.8% of 350,000 active | AID 504332, 2011; note: nearly all actives have a fitted effect of over 75% in size
Target sequence (Q96KQ7 913-1193 limits assumed): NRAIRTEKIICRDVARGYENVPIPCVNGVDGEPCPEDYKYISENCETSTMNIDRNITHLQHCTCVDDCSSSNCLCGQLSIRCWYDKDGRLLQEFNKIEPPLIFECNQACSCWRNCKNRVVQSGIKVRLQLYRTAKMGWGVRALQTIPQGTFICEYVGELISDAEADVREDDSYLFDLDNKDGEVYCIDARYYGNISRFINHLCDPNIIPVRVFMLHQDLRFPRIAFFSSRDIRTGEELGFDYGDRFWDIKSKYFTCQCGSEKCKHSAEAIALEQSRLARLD
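Step 1: enzyme (final 20 nM) with compound, 15 min RT. Step 2: substrate peptide 500 nM and SAM 20 uM, 2 h RT. Step 3: anti-H3K9me1 antibody and AlphaScreen beads, 10 min, then plate read.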
HP1b binding inh = HTS for Inhibitors of HP1-beta Chromodomain Interactions with Methylated Histone Tails; Chromobox protein homolog 1 (Homo sapiens), P83916; AlphaScreen HP1-beta / biotin-H3K9me3 peptide binding; Potency, µM (titrated, usually from 114 µM), hits mostly inhibitors; 0.56% of 390,000 active; AID 540317, 2011; note: nearly all actives have a fitted effect of over 70% in size
Target sequence (P83916 whole entry, looked up): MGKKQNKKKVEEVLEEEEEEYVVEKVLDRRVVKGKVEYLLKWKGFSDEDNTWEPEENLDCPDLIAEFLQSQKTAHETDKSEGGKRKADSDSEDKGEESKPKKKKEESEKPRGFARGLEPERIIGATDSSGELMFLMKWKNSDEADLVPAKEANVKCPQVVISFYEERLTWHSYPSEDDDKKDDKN
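AlphaScreen: HP1-beta (50 nM) preformed 30 min with biotin-H3(1-18)K9me3 peptide (50 nM) in PBS pH 7.4, 0.01% Tween-20. Compound added for 30 min at RT, then streptavidin donor/nickel chelate acceptor beads (10 ug/mL) for 30 min.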
A number is an active result; n = inactive; u = inconclusive; x = no result given; ! = not active in a repeat; [ ] = another dose, or the depositor's remark. Rows were chosen to be rich in hits. Some 12% of all compounds tested hit in one or more screens of this group. Unless noted, calls come from the whole dose curve; as a rule, active = well fitted curve in the direction sought with a large enough effect; inconclusive = small, poorly fitted or top-dose-only effect, or another doubt; inactive = no such curve, though single readings can be large; an effect the other way counts as inactive or inconclusive.

SMILES	PLK1 PBD inh	BAZ2B block	JMJD2A Tudor inh	PI5P4Ka inh	G9a block	HP1b binding inh
Cc1ccc(C(=O)NCc2ccccc2)cc1NC(=O)c1nsc2ccccc12	x	n	n	x	n	n
COc1ccc(OC)c(NC(=O)CN(C)S(=O)(=O)c2ccc3[nH]c4c(c3c2)CCCC4)c1	x	u	u	x	13µM	u
CCOc1cc2[nH]c(=S)n(C(C)C)c(=O)c2cc1OCC	n	n	n	n	n	n
COc1ccc2[nH]c3c(c2c1)CCN1C(=O)N([C@@H](C)C(=O)NC2CCN(Cc4ccccc4)CC2)C(=O)[C@]31C	n	50µM	u	n	x	n
CC(C)c1ccc(NC(=O)NCc2cccnc2)cc1	n	n	n	n	n	n
COc1cccc(-n2cnc(=O)c3cccnc32)c1	n	n	n	n	n	n
Fc1cc(Br)ccc1NC(=S)NCCc1ccccc1	n	n	n	x	n	n
O=C(Nc1ccc(F)cc1)c1nc2c(nnn2Cc2cccc3ccccc23)c(=O)[nH]1	24µM	u	n	n	n	n
Cc1ccc(CCCOC(=O)C[N+]2(C)CCOCC2)cc1	n	n	35µM	n	10µM	n
COc1cccc(C(=O)CN2CCN(S(=O)(=O)c3cccc([N+](=O)[O-])c3)CC2)c1	n	n	n	n	20µM	n
O=C(CSc1ccc2nnc(-c3ccc(F)cc3)n2n1)NCc1ccco1	n	n	n	x	8.9µM	n
CC(=O)c1c(C)[nH]c(C(=O)CSc2nnc(-c3ccco3)n2Cc2ccccc2)c1C	n	50µM	n	n	40µM	n
O=c1[nH]c2ccccc2n1CCCSCCCn1c(=O)[nH]c2ccccc21	n	n	n	x	n	n
CCOc1ccc(-c2nnc(SCC(=O)NC(C)(C)C)nc2-c2ccc(OCC)c(OC)c2)cc1OC	n	n	u	n	50.1µM	n
Cc1ccc(CN2CCN(/N=C\C(Br)=C\c3ccccc3)CC2)cc1	n	u	45µM	n	u	u
C#CCOCCOCCOCCNc1nc(N2CCN(C(=O)[C@H]([C@@H](C)CC)n3cc([C@@H](N)CO)nn3)CC2)nc(N2CCN(C(=O)[C@H]([C@@H](C)CC)n3cc([C@@H](N)CC(C)C)nn3)CC2)n1	n	50µM	50µM	n	n[12.7 µM]	n
COc1cc(/C=C2/C(=O)N(c3ccc(C)c(C)c3)N=C2C)cc([N+](=O)[O-])c1O	n	40µM	45µM	n	n[0.501 µM]	u
O=S(=O)(c1ccc(SCCO)nc1)N1CCOCC1	n	n	n	n	n[12.7 µM]	n
N#C/C(=C\c1ccc2c(c1)OCCO2)C(=O)Nc1nccs1	n	n	n	n	n	n
Cc1cc(Cl)ccc1Oc1ncnc2onc(C)c12	u	n	n	n	n	n
COc1ccc(Nc2nc(C(=O)NCc3ccco3)cs2)cc1	n	79µM	u	n	u	n
CCOc1ccc(NC(=O)c2ccc3nc(Cc4ccccc4)oc3c2)cc1	x	n	n	x	n	n
CCOC(=O)c1ccc(N2Cc3ccccc3C2=NC(=O)c2ccncc2)cc1	n	n	n	n	u	n
CCOC(=O)CSc1nc(N)c(C(=O)Nc2ccc(N(C)C)cc2)s1	n	50µM	40µM	x	16µM	u
COc1ccc(N(C(=O)c2ccco2)C(C(=O)NC2CCCC2)c2ccncc2)cc1OC (stereo not drawn)	n	n	n	n	71µM	n
Cc1cccn2c(=O)c(C=O)c(Nc3ccccc3)nc12	n	n	n	n	44.7µM	n
CCCCCCCCCCCCOCCCN	x	x	x	x	n[12.7 µM]	x
CC(=O)c1c(C)oc2ccc(N(C(=O)Oc3ccccc3)S(=O)(=O)c3ccc(Cl)cc3)cc12	x	n	n	x	n	n

Compound activity: PubChem, National Center for Advancing Translational Sciences (NCATS)
